Reference: ChEMBL document CHEMBL4513216, “Probing the Open Global Health Chemical Diversity Library for Multistage-Active Starting Points for Next-Generation Antimalarials” (ACS Infect Dis, 2020)
In all, about 69,000 compounds went through this assay and about 8,600 (12%) showed an effect of 50% or more. Only a selection was taken, and strong results are over-represented in it overall.

System: Plasmodium berghei
Assay: Screen against P. berghei liver stage (PbLuc), transformed with Luciferase, at 10uM
Assay type: functional, HepG2
Details: tested at 10 uM

First: CNCC(=O)N1CCCCC1c1nccc(C)n1 (centres undefined)
Second: Cc1cc(OCC(=O)N2CCCC2c2noc(C)n2)no1 (centres undefined)
The INHIBITION of the first is higher: 18.3% for the first, 2.97% for the second.

First: O=C(c1ccnc(-n2ccnc2)c1)N1CCCC(n2ccnc2)C1 (centres undefined)
Second: Cc1cc(C)n(C2CCCN(C(=O)c3cccc(F)c3F)C2)n1 (centres undefined)
The INHIBITION of the first is lower: 25.1% for the first, 33% for the second.

First: CC(=O)NCCNC(=O)c1cc(COc2ccccc2)[nH]n1
Second: CC(=O)NCCNC(=O)c1nc(C2CC2)n(-c2ccccc2Cl)n1
The INHIBITION of the first is lower: -3.83% for the first, 8.46% for the second.

First: O=C(c1cnc(Cc2c(Cl)cccc2Cl)nc1O)N1CCNCC1
Second: CCN1CCN(C(=O)c2cnc(Cc3c(Cl)cccc3Cl)nc2O)CC1
The INHIBITION of the first is higher: 43.9% for the first, 8.11% for the second.

First: NC1CCN(C(=O)c2cnc(Cc3c(Cl)cccc3Cl)nc2O)C1 (centres undefined)
Second: CCOc1ccccc1OC1CCN(C(=O)c2csnn2)CC1
The INHIBITION of the first is higher: 51.3% for the first, 15.3% for the second.

Going from CN(C)C(=O)N[C@@H]1CN(Cc2ccc3c(c2)OCO3)[C@@H]2CCCO[C@@H]21 to Cc1noc(C2CN(Cc3ccc4c(c3)CCO4)C2)n1, the INHIBITION rises from -15.5% to -5.01%.

First: COc1ccccc1OC1CCN(C(=O)c2c[nH]c(=O)[nH]c2=O)CC1
Second: Cc1ccccc1OC1CCN(C(=O)c2c[nH]c(=O)[nH]c2=O)CC1
The INHIBITION of the first is lower: -7.76% for the first, 60.4% for the second.

Compared with Cc1ccc(C(=O)N2CCC(Oc3ccccc3)CC2)c(=O)[nH]1, COc1ccc(OC2CCN(C(=O)c3ccc(C)[nH]c3=O)CC2)cc1 is higher in INHIBITION: 29.4% for the first, 29.85% for the second.

Going from Cc1ccc(C(=O)N2CCC(Oc3ccc(C)c(C)c3)CC2)c(=O)[nH]1 to Cc1ccc(C(=O)N2CCC(Oc3cccc(C)c3C)CC2)c(=O)[nH]1, the INHIBITION falls from 69.65% to 45.5%.

Going from COc1cccc(CC(=O)N2CCC(NCc3c[nH]nc3C)CC2)c1 to COc1cccc(-n2nnc(C(=O)N3CCOC(C)C3)c2C)c1 (centres undefined), the INHIBITION rises from -17.35% to 14.05%.

Going from O=C(CCCc1ccccn1)N1CCCC1c1noc(C2CC2)n1 (centres undefined) to O=C(Cc1ccc2c(c1)CCO2)N1CCCC1Cn1cccn1 (centres undefined), the INHIBITION rises from 0.411% to 31.6%.

Going from O=C(c1nnn(-c2ccccc2)n1)N(CCO)CCO to Cn1ccnc1CNC(=O)N(CCCO)C1CCCc2ccccc21 (centres undefined), the INHIBITION falls from -7.77% to -17.4%.

Compared with Cc1cccc(NC(=O)Cc2cnc3n(C)c(=O)[nH]c(=O)n23)c1, Cc1cnc2n(c1=O)C(CC(=O)NCc1ccccc1Cl)CS2 (centres undefined) is lower in INHIBITION: 27.5% for the first, 6.67% for the second.

Going from CNC(=O)CN1CCC(NC2CSCCc3ccccc32)CC1 (centres undefined) to CCCNC(=O)CCNC1CSCCc2ccccc21 (centres undefined), the INHIBITION rises from -18.9% to 76.9%.

OCCNC1CSCCc2ccccc21 (centres undefined) and CC(C)(C)S(=O)(=O)CCNC1CSCCc2ccccc21 (centres undefined) are the same in INHIBITION: -56.6% for the first, -56.6% for the second.

Going from CCS(=O)(=O)NCCCNC1CSCCc2ccccc21 (centres undefined) to CCS(=O)(=O)NCCN(CCO)C1CCc2ccccc21 (centres undefined), the INHIBITION falls from 60.9% to 29.4%.

First: COc1ccc(CCNC(=O)c2ccc(=O)n(C)c2)c(Cl)c1
Second: COCCNC(=O)c1ccc2c(=O)n3c(nc2c1)CCN(C)CC3
The INHIBITION of the first is higher: 1.74% for the first, -48.5% for the second.

Compared with Cn1ncc2c(=O)[nH]c(CN3CCCC3CCc3ccccc3)nc21 (centres undefined), Cc1nn(C)c(C)c1C1CCCN1Cc1nc2ccccc2n1C (centres undefined) is lower in INHIBITION: 19.6% for the first, -55.4% for the second.

Compared with Cc1cc(C)c(CNC(=O)NCCC2CCCO2)c(=O)[nH]1 (centres undefined), COc1ccc2c(c1)C(C(=O)NCCN1CCOC1=O)CC(=O)N2 (centres undefined) is higher in INHIBITION: 1.82% for the first, 34.9% for the second.

Going from CCN1CCN(C(=O)Cc2ccc(S(=O)(=O)C(F)F)cc2)CC1 to CN1CCN(C(=O)Cc2ccc(S(=O)(=O)C(F)F)cc2)CC1, the INHIBITION falls from 55.9% to 39.6%.

Compared with O=C(Cc1ccc(S(=O)(=O)C(F)F)cc1)N1CCC1, CNS(=O)(=O)c1ccc(CNC(=O)N(C)CC(C)C)cc1 is lower in INHIBITION: 43.9% for the first, 18.3% for the second.

Going from CCn1ccc(NC(=O)c2cc(C)on2)n1 to Cc1ccc(NC2CCN(C(=O)c3ccoc3C)CC2)nn1, the INHIBITION rises from -9.21% to 28.95%.

First: COCCNC(=O)c1ccc2c(=O)n3c(nc2c1)CCCCCC3
Second: COCCNC(=O)c1ccc2c(=O)n3c(nc2c1)CCCCC3
The INHIBITION of the first is higher: 55.4% for the first, 40.8% for the second.

First: CN1CCc2nc3cc(C(=O)NCc4cccs4)ccc3c(=O)n2CC1
Second: COCCNC(=O)c1ccc2c(=O)n3c(nc2c1)CCCC3
The INHIBITION of the first is lower: 21.1% for the first, 54.9% for the second.

First: COCCN1CCn2c(nc3cc(C(=O)NC(C)C)ccc32)C1
Second: CCc1n[nH]c(C2CN(C(=O)c3ccc4c(c3)CCC4)CCO2)n1 (centres undefined)
The INHIBITION of the first is higher: 19.3% for the first, -12.1% for the second.

Going from CS(=O)(=O)N1CC2(CCN(C(=O)c3csnn3)CC2)c2ccccc21 to CC1CC2(CCN(C(=O)c3csnn3)CC2)c2ccccc21 (centres undefined), the INHIBITION rises from 13.7% to 15.9%.

First: CN1CCN(C(=O)c2csnn2)c2ccccc21
Second: CCc1nc(C)ncc1C(=O)N1CCN(CC)c2ccccc21
The INHIBITION of the first is lower: 23.2% for the first, 47.7% for the second.

First: CCOC1CCC2(CCN(C(=O)c3c[nH]cn3)CC2)c2ccccc21 (centres undefined)
Second: CCOC1CCC2(CCN(C(=O)c3csnn3)CC2)c2ccccc21 (centres undefined)
The INHIBITION of the first is lower: 51.4% for the first, 56.4% for the second.

First: CC1CC2(CCN(C(=O)c3c[nH]cn3)CC2)c2ccccc21 (centres undefined)
Second: CNC(=O)C1CC2(CCN(C(=O)c3csnn3)CC2)c2ccccc21 (centres undefined)
The INHIBITION of the first is lower: 5.68% for the first, 51.3% for the second.

Going from CCOC1CC2(CCN(C(C)=O)CC2)c2cc(F)ccc21 (centres undefined) to CC(=O)N1CCCC(Cc2cncc(Br)c2)CC1 (centres undefined), the INHIBITION rises from -33.9% to 54.6%.

Going from Cc1cccc(CN2C(=O)CO[C@@H]3CN(Cc4nccn4C)C[C@H]32)c1 to CO[C@@H]1CCN(Cc2nccs2)C[C@@H]1Cc1cccc(C)c1, the INHIBITION rises from 36.1% to 54.4%.

First: COc1cccc(C2(CNC(C)c3nnc(C)o3)CCCC2)c1 (centres undefined)
Second: CO[C@@H]1CCN(c2nnc(C)s2)C[C@@H]1Cc1cccc(C)c1
The INHIBITION of the first is higher: 3.03% for the first, 2.41% for the second.

Going from CC(C)N1CCCC(Cc2cncc(Br)c2)CC1 (centres undefined) to CN1CCCC(Cc2cncc(Br)c2)CC1 (centres undefined), the INHIBITION falls from 51.5% to 44.9%.

First: CS(=O)(=O)N1CCCC(Cc2cncc(Br)c2)CC1 (centres undefined)
Second: CC(=O)N1CCCC(Cc2cncc(Br)c2)C1 (centres undefined)
The INHIBITION of the first is lower: 29.3% for the first, 44.1% for the second.

Compared with CN1CCN(C(=O)c2cncc(CC3CCCN(C)C3)c2)CC1 (centres undefined), CN(C)CCN1CCCC12CCN(C(=O)c1cccnc1)CC2 is lower in INHIBITION: 37% for the first, 11.6% for the second.

Compared with CC(=O)N1CCC(c2cncc(Cl)n2)CC1, CN1CCC(N2CCCC(C(=O)N3Cc4ccccc4C3)C2)CC1 (centres undefined) is higher in INHIBITION: 1.62% for the first, 10.6% for the second.

First: Cc1cccc(CN2CCC3(CCCN(C(=O)N4CCCC4)C3)C2=O)n1 (centres undefined)
Second: O=C(c1c[nH]cn1)N1CCCn2c(CN3CCCCC3)nnc2C1
The INHIBITION of the first is higher: -29.3% for the first, -56.3% for the second.

First: Cc1ccc(S(=O)(=O)N(CC2CCOC2)C2CC2)cc1N(C)C (centres undefined)
Second: CO[C@@H]1CCN(C2CCOCC2)C[C@@H]1Cc1ccccc1
The INHIBITION of the first is higher: 17.1% for the first, -84.9% for the second.

Compared with O=C(c1ccco1)N1CCc2ncc(CN3CCOCC3)n2CC1, COCCN1CCOCC2(CCN(c3cnccn3)CC2)C1 is higher in INHIBITION: 5.44% for the first, 29.4% for the second.

Compared with c1csc(-c2noc(C3CNC3)n2)c1, c1csc(-c2noc(C3CCCNC3)n2)c1 (centres undefined) is lower in INHIBITION: 58.1% for the first, 41.5% for the second.

First: c1cnc(-c2noc(C3CN(Cc4ccc5c(c4)CCO5)C3)n2)cn1
Second: c1cnc(-c2noc(C3CN(Cc4ccc5c(c4)CCO5)C3)n2)nc1
The INHIBITION of the first is higher: 58.5% for the first, 27.5% for the second.

Compared with c1cnc(-c2noc(C3CN(Cc4ccsc4)C3)n2)cn1, c1csc(-c2noc(C3CN(Cc4ccc5c(c4)CCO5)C3)n2)c1 is higher in INHIBITION: 28.3% for the first, 52.5% for the second.

Compared with CCS(=O)(=O)N1CC(c2nc(-c3cccs3)no2)C1, c1csc(-c2noc(C3CCCOC3)n2)c1 (centres undefined) is lower in INHIBITION: 9.41% for the first, -31% for the second.

First: CCN(CC)CCNc1nc(C(C)C)nc2c(C)nn(CC)c12
Second: Cc1nn(C)c(N(C)C)c1CNCc1ccccc1Cn1cccn1
The INHIBITION of the first is higher: 44.9% for the first, 33.8% for the second.

First: O=C(Nc1nncs1)NC1CCN(Cc2ccccc2)C1 (centres undefined)
Second: CO[C@@H]1CCN(Cc2nccs2)C[C@@H]1Cc1ccccc1
The INHIBITION of the first is lower: 12.433% for the first, 62.5% for the second.

Going from Cc1noc([C@@H]2C[C@@H]3CCN(CC4CC4)C[C@H]3O2)n1 to C[C@@H]1C[C@@H]2CCN(Cc3nccs3)C[C@H]2O1, the INHIBITION rises from -6.39% to 40.8%.

Going from Cc1nnc(CN(C)CC(=O)NCCc2ccc(F)cc2)n1C to Cc1cnc2n(c1=O)C(CC(=O)NCc1ccc(F)cc1)CS2 (centres undefined), the INHIBITION rises from -9.39% to 18.3%.

CC(C)COc1ccccc1C(N)CC(C)C (centres undefined) and CCOc1ccccc1C(N)CC(C)C (centres undefined) are the same in INHIBITION: 30.9% for the first, 30.9% for the second.

Compared with CCCOc1ccccc1C(N)CC(C)C (centres undefined), COc1ccccc1-n1c(O)cc(C)c(C#N)c1=O is lower in INHIBITION: 80.9% for the first, 39.1% for the second.

First: CCc1nc(C)ncc1C(=O)N1CC(=O)N(C)c2ccccc21
Second: CCc1nc(C)ncc1C(=O)N1CC(C)CN(C)c2ccccc21 (centres undefined)
The INHIBITION of the first is lower: 28.7% for the first, 57.8% for the second.

Going from CO[C@H]1CCN(C2CCOCC2)C[C@@H]1Cc1ccccc1 to CO[C@H]1CCN(Cc2nccs2)C[C@@H]1Cc1ccccc1, the INHIBITION rises from -8.51% to 69.5%.

First: CO[C@H]1CCN(c2nnc(C)s2)C[C@@H]1Cc1cccc(C)c1
Second: Cc1cnc2n(c1=O)C(CC(=O)NCc1ccc(Cl)cc1)CS2 (centres undefined)
The INHIBITION of the first is lower: 24.9% for the first, 61.2% for the second.

Going from C[C@H]1C[C@@H]2CCN(Cc3nccs3)C[C@H]2O1 to CCOCC1CN(C(=O)c2ccncn2)Cc2cnn(CC)c21 (centres undefined), the INHIBITION rises from 20.1% to 35.7%.

Going from Cc1nc2c(c(=O)[nH]1)CN(C(=O)CC[C@@H]1CCCN3CCCC[C@H]13)C2 to Cc1cc(O)n(-c2ccccc2Cl)c(=O)c1C#N, the INHIBITION rises from -1.85% to 50.4%.

Work on Cc1ccccc1-n1c(O)cc(C)c(C#N)c1=O yielded an INHIBITION of 3.84%.
